Here are results for 66 molecules from the antibiotic and cytotoxicity screens of Wong et al. (2023).

In all, about 39,000 compounds went through this assay and about 3,300 (8.5%) were called active. For the sample, actives were picked, then their nearest neighbours and some compounds at random.

For this assay, the system named is HepG2. Put plainly: cytotoxicity call (relative viability < 0.9). The settings on record: 10 µM.
Take `COc1ccc(S(=O)(=O)Nc2ccc3c(c2)C(=O)N([C@H](C)CO)C[C@H](C)[C@@H](CN(C)Cc2ccc(C(F)(F)F)cc2)OCCCC[C@H](C)O3)cc1`: the cytotoxicity call was “inactive”.

For `O=C(C[C@H]1C[C@@H]2c3cc(NC(=O)c4ccc5c(c4)OCO5)ccc3O[C@@H]2[C@H](CO)O1)NCc1ccc(Oc2ccccc2)cc1`, the cytotoxicity call was “inactive”.

With `Cc1ccc(S(=O)(=O)Nc2cccc3c2O[C@H](CN(C)S(=O)(=O)c2cn(C)cn2)[C@@H](C)CN([C@@H](C)CO)C3=O)cc1`, the cytotoxicity call was “inactive”. Then `O=C(N[C@@H](c1ccc2c(c1)OCO2)c1ccccn1)C1CCN(CCOc2ccc(Cl)cc2Cl)CC1`, with “inactive”; and `CC1(C)OC(=O)N(CCCC(=O)O)[C@@]1(C)O`, with “inactive”. Consider `C[C@@H]1CCCCO[C@@H](CN(C)Cc2ccc3c(c2)OCO3)[C@H](C)CN([C@H](C)CO)C(=O)c2cc(NC(=O)C3CCCCC3)ccc2O1`, for which the cytotoxicity call is “inactive”. In the case of `C=CC[C@@H](CC(=O)N(CCO)Cc1ccccc1)C(=O)N[C@H](COC(=O)[C@@H](CC=C)CC(=O)OC(C)(C)C)Cc1c[nH]c2ccccc12`, the cytotoxicity call was “inactive”. As for `O=C(O)c1cnns1`, the cytotoxicity call is “inactive”. Consider `CN1CCN(C(=O)C[C@H]2CC[C@H]3[C@H](COc4ccc(NC(=O)c5cscn5)cc4C(=O)N3C)O2)CC1`, for which the cytotoxicity call is “inactive”. Take `C[C@H]1CN([C@@H](C)CO)C(=O)c2c(c3ccccc3n2C)-c2ccccc2CO[C@@H]1CN(C)C(=O)c1cc(Cl)cc(Cl)c1`: the cytotoxicity call was “inactive”. For the molecule `C=CCn1c(N2CCN(c3ccc(OC)cc3)CC2)nc2c1c(=O)n(C)c(=O)n2C`, the cytotoxicity call is “inactive”. As to `CC(C)C[C@@H]1NC(=O)[C@H]2C[C@@H](C(=O)NCCCC[N+](C)(C)C)[C@@H](c3cccc(OCCO)c3)N2C1=O`, the cytotoxicity call is “inactive”. Regarding `C[C@H](CO)N1C[C@H](C)[C@@H](CN(C)C(=O)Nc2ccc(C(F)(F)F)cc2)Oc2ccc(NC(=O)Nc3ccc(C(F)(F)F)cc3)cc2CC1=O`, the cytotoxicity call is “active”.

As for `C[C@@H]1CN([C@@H](C)CO)C(=O)Cc2cc(NC(=O)Cc3cn(C)c4ccccc34)ccc2O[C@@H]1CN(C)C(=O)Nc1ccc(C(F)(F)F)cc1`, the cytotoxicity call was “inactive”.

With `Cc1noc(C)c1S(=O)(=O)Nc1ccc2c(c1)C(=O)N([C@@H](C)CO)C[C@@H](C)[C@H](CN(C)S(C)(=O)=O)OCCCC[C@@H](C)O2`, the cytotoxicity call was “inactive”.

Regarding `COc1cc([C@H]2OC[C@@H]3[C@H]2CO[C@H]3c2cc(OC)c(O[C@@H]3O[C@H](CO)[C@@H](O)[C@H](O)[C@H]3O)c(OC)c2)cc(OC)c1OC`, the cytotoxicity call is “inactive”.

Regarding `CC(C)(C)S(=O)N1Cc2cc(C(=O)N3CCN(Cc4ccccc4)CC3)nc(-c3cccc(C#CCC4CCCC4)c3)c2[C@H]1CCO` (stereo partly specified), the cytotoxicity call was “active”. With `C[C@H](CO)N1C[C@H](C)[C@H](CN(C)Cc2ccc(Cl)c(Cl)c2)OCCCC[C@H](C)Oc2ccc(NC(=O)Nc3ccccc3)cc2C1=O`, the cytotoxicity call is “inactive”. As to `C[C@@H]1CN([C@@H](C)CO)C(=O)c2cccc(NS(=O)(=O)c3cn(C)cn3)c2O[C@H]1CN(C)C(=O)Nc1ccc(F)cc1`, the cytotoxicity call is “inactive”.

In the case of `O=C1NC(=O)C(c2cnc3ccccn23)=C1c1cn2c3c(cc(F)cc13)CN(C(=O)N1CCCCC1)CC2`, the cytotoxicity call is “active”. As for `C[n+]1cccc(C(=O)O)c1`, the cytotoxicity call is “inactive”. For the molecule `C[C@@H]1CN([C@H](C)CO)C(=O)Cc2cc(NC(=O)c3ccncc3)ccc2O[C@H]1CN(C)Cc1ccc(Oc2ccccc2)cc1`, the cytotoxicity call was “inactive”.

Take `O=C(Nc1ccc2c(c1)[C@H]1C[C@H](CC(=O)N3CCc4ccccc4C3)O[C@@H](CO)[C@H]1O2)C1CCOCC1`: the cytotoxicity call was “inactive”. For `CO[C@H]1C[C@@H]2CC[C@@H](C)[C@@](O)(O2)C(=O)C(=O)N2CCCC[C@H]2C(=O)O[C@H]([C@H](C)C[C@@H]2CC[C@@H](OC(=O)C(C)(CO)CO)[C@H](OC)C2)CC(=O)[C@H](C)/C=C(\C)[C@@H](O)[C@@H](OC)C(=O)[C@H](C)C[C@H](C)/C=C/C=C/C=C/1C`, the cytotoxicity call was “inactive”. Take `CN(C(=O)CN(CCO)CC(=O)N(C)C(C)(C)Cc1ccccc1)C(C)(C)Cc1ccccc1`: the cytotoxicity call is “active”. Take `Cc1noc(C)c1S(=O)(=O)Nc1ccc2c(c1)CC(=O)N([C@H](C)CO)C[C@H](C)[C@H](CN(C)S(C)(=O)=O)O2`: the cytotoxicity call was “inactive”. As to `[N-]=[N+]=Nc1ccccc1C[C@@]1(C(=O)NCc2ccccc2)N=C(c2ccc(OCCCO)cc2)O[C@@H]1c1ccccc1`, the cytotoxicity call was “inactive”. Regarding `C[C@@H]1CN([C@H](C)CO)C(=O)c2cccc(NC(=O)Nc3ccc(C(F)(F)F)cc3)c2O[C@@H]1CN(C)CC1CCCCC1`, the cytotoxicity call was “active”.

`NC(=O)NCC#Cc1ccc2c(c1)[C@]1(C(=O)N2)[C@H](C(=O)N2CCN(c3ncccn3)CC2)[C@H]2C(=O)O[C@H](c3ccccc3)[C@H](c3ccccc3)N2[C@@H]1c1ccccc1OCCO`: the cytotoxicity call was “inactive”. Then `C[C@H](CO)N1C[C@H](C)[C@H](CN(C)C(=O)Nc2ccc(C(F)(F)F)cc2)OCCCC[C@H](C)Oc2ccc(NC(=O)CCC(F)(F)F)cc2C1=O`, with “inactive”; and `C[C@@H]1CN([C@H](C)CO)C(=O)c2cccc(NS(C)(=O)=O)c2O[C@@H]1CN(C)S(=O)(=O)c1ccccc1`, with “inactive”.

`C[C@H](CO)N1C[C@H](C)[C@@H](CN(C)Cc2ccc(-c3ccccc3)cc2)Oc2ccc(NC(=O)Nc3cccc4ccccc34)cc2CC1=O`: the cytotoxicity call is “inactive”. `Cc1ccc(S(=O)(=O)Nc2ccc3c(c2)C(=O)N([C@H](C)CO)C[C@@H](C)[C@H](CN(C)C(=O)Nc2ccccc2)OCCCC[C@@H](C)O3)cc1`: the cytotoxicity call was “inactive”. Then `C[C@H](CO)N1C[C@H](C)[C@H](CN(C)C(=O)Nc2ccc(C(F)(F)F)cc2)OCCCC[C@H](C)Oc2ccc(NC(=O)Nc3ccccc3)cc2C1=O`, with “inactive”; and `C[C@H](CO)N1C[C@H](C)[C@H](CN(C)C(=O)c2ccccn2)Oc2cc(C#Cc3ccc(F)cc3)ccc2S1(=O)=O`, with “inactive”; and `C[C@@H]1CN([C@@H](C)CO)C(=O)c2cc(NC(=O)CCN3CCOCC3)ccc2O[C@H]1CN(C)CC1CCCCC1`, with “inactive”. `C[C@@H]1CCCCO[C@@H](CN(C)S(=O)(=O)c2ccccc2)[C@H](C)CN([C@@H](C)CO)C(=O)c2cc(NS(=O)(=O)c3ccc(Cl)cc3)ccc2O1`: the cytotoxicity call is “inactive”. Then `C[C@H]1CN([C@@H](C)CO)C(=O)Cc2cc(NC(=O)Nc3ccc(C(F)(F)F)cc3)ccc2O[C@H]1CN(C)Cc1ccncc1`, with “active”; and `COc1ccc(CN(C)C[C@@H]2OCCCC[C@@H](C)Oc3ccc(NS(=O)(=O)c4cccs4)cc3C(=O)N([C@H](C)CO)C[C@H]2C)cc1`, with “inactive”; and `C[C@H](CO)N1C[C@H](C)[C@H](CN(C)Cc2ccc3c(c2)OCO3)Oc2c(NS(=O)(=O)c3cn(C)cn3)cccc2C1=O`, with “inactive”.

As to `C[C@H]1CN([C@@H](C)CO)C(=O)c2cc(NC(=O)Cc3cn(C)c4ccccc34)ccc2O[C@H]1CN(C)Cc1ccc(Oc2ccccc2)cc1`, the cytotoxicity call was “inactive”. Take `C[C@H](CO)N1C[C@H](C)[C@@H](CN(C)C(=O)Nc2ccc3c(c2)OCO3)Oc2ccc(NC(=O)CCN3CCOCC3)cc2CC1=O`: the cytotoxicity call was “inactive”. `COc1ccccc1C#Cc1ccc2c(c1)O[C@@H](CN(C)C(C)=O)[C@@H](C)CN([C@@H](C)CO)S2(=O)=O`: the cytotoxicity call was “inactive”. Then `COc1ccc(S(=O)(=O)Nc2ccc3c(c2)C(=O)N([C@@H](C)CO)C[C@H](C)[C@H](CN(C)S(=O)(=O)c2ccc(Cl)cc2)OCCCC[C@@H](C)O3)cc1`, with “active”; and `CCO[C@@H]1OC(C(=O)N2CCN(Cc3ccc4c(c3)OCO4)CC2)=C[C@H](c2ccc3c(c2)OCO3)[C@H]1CCCO`, with “inactive”. `Cn1cnc(CCNC(=O)C[C@@H]2CC[C@@H]3[C@H](COC[C@@H](O)CN3C(=O)Nc3ccc(C(F)(F)F)cc3)O2)c1`: the cytotoxicity call is “inactive”. For the molecule `C[C@@H]1CN([C@@H](C)CO)C(=O)c2cc(NC(=O)CCCN(C)C)ccc2O[C@@H]1CN(C)Cc1ccc(C(=O)O)cc1`, the cytotoxicity call is “inactive”. Turning to `NC(=O)c1cccnc1N1CCN(C(=O)[C@@H]2CC(=O)N(C3CC3)C2)CC1`, the cytotoxicity call was “inactive”. Regarding `COC(=O)[C@H]1[C@H](CO)[C@H]2Cn3c(cccc3=O)[C@H]2N1C(=O)C1CC1`, the cytotoxicity call is “inactive”. Consider `Cc1ccc(S(=O)(=O)Nc2ccc3c(c2)CC(=O)N([C@@H](C)CO)C[C@H](C)[C@@H](CN(C)Cc2ccncc2)O3)cc1`, for which the cytotoxicity call is “inactive”. Regarding `CCCN(C)C[C@@H]1OCCCC[C@@H](C)Oc2ccc(NC(=O)CCC(F)(F)F)cc2C(=O)N([C@H](C)CO)C[C@@H]1C`, the cytotoxicity call was “inactive”. Then `C[C@@H]1CCCCO[C@@H](CN(C)CC2CCCCC2)[C@H](C)CN([C@H](C)CO)C(=O)c2cc(NC(=O)Nc3ccc(C(F)(F)F)cc3)ccc2O1`, with “active”; and `Cc1ccc(S(=O)(=O)Nc2ccc3c(c2)C(=O)N([C@@H](C)CO)C[C@H](C)[C@H](CN(C)CC2CCCCC2)OCCCC[C@H](C)O3)cc1`, with “inactive”. For the molecule `C[C@H]1CN([C@@H](C)CO)C(=O)Cc2cc(NC(=O)Cc3ccccc3)ccc2O[C@H]1CN(C)Cc1ccc(Oc2ccccc2)cc1`, the cytotoxicity call was “active”.

`COc1ccc(NC(=O)N(C)C[C@H]2OCCCC[C@H](C)Oc3ccc(NC(=O)NC4CCCCC4)cc3C(=O)N([C@H](C)CO)C[C@@H]2C)cc1`: the cytotoxicity call is “inactive”. On to `Cc1ccc(C(=O)Nc2cccc(C(F)(F)F)c2)cc1Nc1nc(-c2cccnc2)nc2c1cnn2C`, for which the cytotoxicity call was “active”.

`CC(C)(C)S(=O)N1Cc2cc(C(=O)NCc3ccc(Oc4ccccc4)cc3)nc(-c3cccc(-c4cccc(F)c4)c3)c2[C@@H]1CCO` (stereo partly specified): the cytotoxicity call was “active”. On to `COc1ccc(NC(=O)Nc2cccc3c2O[C@H](CN(C)Cc2ccc(C(=O)Nc4ccccc4N)cc2)[C@@H](C)CN([C@@H](C)CO)C3=O)cc1`, for which the cytotoxicity call was “inactive”.

In the case of `O=C(C[C@@H]1CC[C@@H](NS(=O)(=O)c2ccccc2F)[C@@H](CO)O1)NCCCN1CCOCC1`, the cytotoxicity call is “inactive”. For `C[C@@H]1CN([C@@H](C)CO)C(=O)c2cc(NS(=O)(=O)c3cn(C)cn3)ccc2O[C@@H]1CN(C)CC1CC1`, the cytotoxicity call was “inactive”. With `CC(=O)N[C@@H]1[C@@H](O)[C@H](O)[C@@H](CO)O[C@H]1O`, the cytotoxicity call was “inactive”.

With `O=S(=O)(NCCN(C/C=C/c1ccc(F)cc1)C/C=C/c1ccc(F)cc1)c1cccc2cnccc12`, the cytotoxicity call was “inactive”.

On to `COc1ccc(S(=O)(=O)N(C)C[C@@H]2OCCCC[C@@H](C)Oc3ccc(NS(=O)(=O)c4ccc(Cl)cc4)cc3C(=O)N([C@@H](C)CO)C[C@H]2C)cc1`, for which the cytotoxicity call is “active”. Turning to `Cc1ccccc1OC[C@@H](O)CO`, the cytotoxicity call was “inactive”. Take `COc1cccc(C#Cc2cnc3c(c2)C(=O)N([C@H](C)CO)C[C@H](C)[C@H](CN(C)C(=O)C2CCOCC2)O3)c1`: the cytotoxicity call was “inactive”. Then `CCOc1ccc(Nc2c3ccccc3nc3ccccc23)cc1`, with “active”.
